Test results: PubChem BioAssay (Tox21)
“And” between values parts separate entries of the source, which are not always exact repeats. Equal values may be shown once. Results filed as inconclusive are left out. Where a call stands in place of a potency, no number is given. Unmarked numbers belong to inactive results. The source made the active and inactive calls. Unless noted, the call rests on the fitted dose curve; in most records, active means well fitted curve in the direction sought with a large enough effect in the repeat runs; inconclusive means weak or mixed curves; inactive means no such curve, though single readings can be large; an effect the other way counts as inactive or inconclusive.

How the values were obtained:
[1] = qHTS assay to identify aromatase inhibitors - cell viability counter screen (AID 743084);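 further: cells stimulated with testosterone during compound exposure; nearly all actives have a fitted effect of over 55% in size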; further: potency means the concentration at half of the fitted maximal effect
[2] = qHTS assay to identify small molecule that activate the aryl hydrocarbon receptor (AhR) signaling pathway - cell viability counter screen (AID 743086);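 further: HepG2 liver cells carrying the AhR DRE luciferase reporter; series mostly up to about 70 µM; nearly all actives have a fitted effect of over 45% in size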
Procedure, shortened: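 HepG2-AhR-luc (HG2L7.5c1) cells, 4000/well, were preincubated 5 h at 37C, exposed to compound in qHTS format for 24 hr at 37C, then given CellTiter-Fluor for 30 min; viability was read as fluorescence in the reporter wells.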

[3] = target: Peroxisome proliferator-activated receptor gamma (Homo sapiens) (UniProt P37231); assay: qHTS assay to identify small molecule agonists of the peroxisome proliferator-activated receptor gamma (PPARg) signaling pathway (AID 743094; active means well fitted activation curve with a large enough effect in the signal ratio in the repeat runs, not every such curve was filed as active; the % refers to the signal ratio)
Peroxisome proliferator-activated receptor gamma (Homo sapiens), sequence (P37231 whole entry, looked up): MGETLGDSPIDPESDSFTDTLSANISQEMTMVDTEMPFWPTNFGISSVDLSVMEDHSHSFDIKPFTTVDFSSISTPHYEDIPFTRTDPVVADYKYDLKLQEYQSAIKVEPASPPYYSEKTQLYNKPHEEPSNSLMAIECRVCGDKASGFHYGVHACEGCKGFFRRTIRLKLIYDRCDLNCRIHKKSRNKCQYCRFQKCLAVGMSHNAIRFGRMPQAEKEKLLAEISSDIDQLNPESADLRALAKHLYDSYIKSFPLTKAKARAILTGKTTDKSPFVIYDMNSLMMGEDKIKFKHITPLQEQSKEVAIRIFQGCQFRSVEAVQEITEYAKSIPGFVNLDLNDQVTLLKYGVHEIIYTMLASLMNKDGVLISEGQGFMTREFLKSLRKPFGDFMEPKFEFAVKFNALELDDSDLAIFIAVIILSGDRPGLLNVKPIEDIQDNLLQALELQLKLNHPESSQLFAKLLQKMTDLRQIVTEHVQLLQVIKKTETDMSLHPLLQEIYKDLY
Procedure, shortened: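 Cell-based bla reporter, HEK293H background, PPARg-driven UAS. Pre-incubation 5 h, 37C, 5% CO2. Compound 17 h, 37C. Substrate 1 h RT; fluorescence.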

[4] = target: Peroxisome proliferator-activated receptor gamma (Homo sapiens) (UniProt P37231); assay: qHTS assay to identify small molecule antagonists of the peroxisome proliferator-activated receptor gamma (PPARg) signaling pathway (AID 743191; calls by dose curve; further: nearly all actives have a fitted effect of over 30% in size; further: potency means the concentration at half of the fitted maximal effect)
Procedure, shortened: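 GeneBLAzer PPARg UAS-bla HEK293H cells carrying a UAS-driven beta-lactamase reporter were plated at 3000 cells/well, preincubated 5 h at 37C, then given compound for 17 h at 37C; LiveBLAzer B/G FRET substrate was read after 1 h at room temperature.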

[5] = qHTS assay to identify small molecule antagonists of the peroxisome proliferator-activated receptor gamma (PPARg) signaling pathway - cell viability counter screen (AID 743194); further: nearly all actives have a fitted effect of over 55% in size
Procedure, shortened: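 PPARg-UAS-bla HEK293H cells were plated, rested 5 h at 37 C, then treated with compounds plus rosiglitazone (50 nM final) for 17 h at 37 C; viability was then read by CellTiter-Glo luminescence after 30 min at room temperature.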

[6] = qHTS assay for small molecule agonists of the antioxidant response element (ARE) signaling pathway - cell viability counter screen (AID 743203; calls by dose curve; further: nearly all actives have a fitted effect of over 55% in size)
Procedure, shortened: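 Measured in the same wells as the beta-lactamase ARE reporter, this read-out is CellTiter-Glo luminescence from HepG2 ARE-bla cells given compounds for 16 hrs.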

[7] = qHTS assay for small molecule activators of the heat shock response signaling pathway - cell viability counter screen (AID 743209); further: nearly all actives have a fitted effect of over 50% in size; further: potency means the concentration at half of the fitted maximal effect
Procedure, shortened: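 Same-well multiplex: after 2.5 h room-temperature incubation with LiveBLAzer B/G substrate and fluorescence reading, CellTiter-Glo reagent was added to HSE-bla HeLa cells that had received compound for 5 h at 37 C; luminescence read after 30 min.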

[8] = qHTS assay for small molecule activators of the heat shock response signaling pathway (AID 743210; active means well fitted activation curve with a large enough effect in the signal ratio in the repeat runs, with a control signal flat, not every such curve was filed as active; the % refers to the signal ratio; further: series mostly up to about 63 µM)
Procedure, shortened: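 Heat shock element–beta-lactamase HeLa reporter cells; qHTS with compounds for 5 h at 37 C; detection by FRET substrate fluorescence after 2.5 h at RT.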

[9] = qHTS assay to identify small molecule agonists of the peroxisome proliferator-activated receptor delta (PPARd) signaling pathway - cell viability counter screen (AID 743211); further: nearly all actives have a fitted effect of over 55% in size
Procedure, shortened: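 Viability was measured as CellTiter-Glo luminescence (30 min, room temperature) in the same wells as the beta-lactamase readout. GeneBLAzer PPARd UAS-bla HEK293H cells received compound after 5 h plating and were incubated 17 h at 37 C.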

[10] = qHTS assay to identify small molecule antagonists of the peroxisome proliferator-activated receptor delta (PPARd) signaling pathway - cell viability counter screen (AID 743213); further: nearly all actives have a fitted effect of over 50% in size; further: potency means the concentration at half of the fitted maximal effect
Procedure, shortened: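 HEK293H PPARd UAS-bla cells, 5 h pre-incubation, compound + L165041 300 nM final, 17 h 37 C; B/G FRET substrate 2 h RT; then CellTiter-Glo 30 min RT, luminescence.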

[11] = qHTS assay to identify small molecule agonists of the farnesoid-X-receptor (FXR) signaling pathway - cell viability counter screen (AID 743218); further: nearly all actives have a fitted effect of over 45% in size
Procedure, shortened: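 Readout: CellTiter-Glo luminescence, 30 min RT, multiplexed after the FXR-bla FRET reading. HEK 293T FXR-UAS-bla cells received compound 5 h post-plating and were incubated 16 h at 37 C.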

[12] = qHTS assay to identify small molecule antagonists of the farnesoid-X-receptor (FXR) signaling pathway - cell viability counter screen (AID 743221; active means well fitted cell-killing curve with a large enough effect in the repeat runs, not every such curve was filed as active; further: nearly all actives have a fitted effect of over 50% in size)
Procedure, shortened: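 Cytotoxicity counter screen run in the FXR-bla reporter wells: HEK 293T cells exposed to compound with 50 uM (final) chenodeoxycholic acid for 16 h, 37 C, then viability measured by CellTiter-Glo luminescence after 30 min, room temperature.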

[13] = target: Vitamin D3 receptor (Homo sapiens) (UniProt P11473); assay: qHTS assay to identify small molecule agonists of the vitamin D receptor (VDR) signaling pathway (AID 743222; calls by dose curve)
Vitamin D3 receptor (Homo sapiens), sequence (P11473 whole entry, looked up): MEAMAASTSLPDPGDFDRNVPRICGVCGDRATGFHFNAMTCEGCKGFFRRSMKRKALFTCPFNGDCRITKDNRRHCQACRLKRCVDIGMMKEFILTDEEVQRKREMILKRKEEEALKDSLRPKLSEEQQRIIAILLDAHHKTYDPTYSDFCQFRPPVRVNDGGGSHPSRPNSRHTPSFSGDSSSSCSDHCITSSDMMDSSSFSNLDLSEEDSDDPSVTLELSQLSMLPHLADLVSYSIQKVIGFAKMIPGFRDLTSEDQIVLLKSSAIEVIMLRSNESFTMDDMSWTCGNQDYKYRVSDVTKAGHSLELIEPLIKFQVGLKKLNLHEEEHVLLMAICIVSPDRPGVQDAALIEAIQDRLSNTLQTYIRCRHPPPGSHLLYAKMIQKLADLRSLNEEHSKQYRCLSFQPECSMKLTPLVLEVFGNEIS
Procedure, shortened: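 Following 4 h attachment at 37C, VDR-bla cells (2,000 per well) received DMSO-dissolved compounds or controls. After 16 h incubation, LiveBLAzer B/G FRET substrate was added and fluorescence read 2 h later at room temperature.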

[14] = target: Peroxisome proliferator-activated receptor delta (Homo sapiens) (UniProt Q03181); assay: qHTS assay to identify small molecule agonists of the peroxisome proliferator-activated receptor delta (PPARd) signaling pathway (AID 743212; calls by dose curve)
Peroxisome proliferator-activated receptor delta (Homo sapiens), sequence (Q03181 whole entry, looked up): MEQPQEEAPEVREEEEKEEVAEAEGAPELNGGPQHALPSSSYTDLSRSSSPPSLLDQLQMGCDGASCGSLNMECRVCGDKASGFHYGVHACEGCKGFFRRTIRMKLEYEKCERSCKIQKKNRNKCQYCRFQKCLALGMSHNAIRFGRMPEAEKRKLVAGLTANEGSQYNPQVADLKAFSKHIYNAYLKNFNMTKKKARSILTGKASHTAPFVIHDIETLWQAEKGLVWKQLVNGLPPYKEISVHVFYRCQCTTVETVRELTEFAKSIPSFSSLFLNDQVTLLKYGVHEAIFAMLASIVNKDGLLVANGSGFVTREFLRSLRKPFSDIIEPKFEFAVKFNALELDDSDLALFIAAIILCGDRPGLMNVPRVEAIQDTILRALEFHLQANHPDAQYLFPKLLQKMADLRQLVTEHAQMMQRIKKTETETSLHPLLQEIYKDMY
Procedure, shortened: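 Beta-lactamase reporter read by fluorescence (LiveBLAzer B/G FRET, 2 h, room temperature). Test agents, in DMSO, incubated at 37 C with PPARd-bla HEK293H cells.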

[15] = target: Peroxisome proliferator-activated receptor delta (Homo sapiens) (UniProt Q03181); assay: qHTS assay to identify small molecule antagonists of the peroxisome proliferator-activated receptor delta (PPARd) signaling pathway (AID 743215; active means well fitted inhibition curve with a large enough effect in the signal ratio in the repeat runs, not every such curve was filed as active; the % refers to the signal ratio;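 further: cells stimulated with agonist L165041 at 300 nM final during compound exposure; series mostly up to about 62 µM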)
Procedure, shortened: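 Fluorescence from cleaved LiveBLAzer B/G FRET substrate (2 h, room temperature) reports PPARd-driven beta-lactamase in HEK293H UAS-bla cells. Cells had been treated 17 h at 37 C with compound plus 300 nM final L165041.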

[16] = qHTS assay for small molecule agonists of the antioxidant response element (ARE) signaling pathway (AID 743202; active means well fitted activation curve with a large enough effect in the signal ratio in the repeat runs, not every such curve was filed as active; the % refers to the signal ratio; further: potency means the concentration at half of the fitted maximal effect)
Procedure, shortened: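 Following a 16 h, 37 C exposure of reporter HepG2 cells (ARE-driven beta-lactamase, 2,000 cells/well) to compounds, FRET substrate was applied for 2 h at room temperature and fluorescence intensity recorded.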

[17] = target: Aryl hydrocarbon receptor (Homo sapiens) (UniProt P35869); assay: qHTS assay to identify small molecule that activate the aryl hydrocarbon receptor (AhR) signaling pathway (AID 743085); further: nearly all actives have a fitted effect of over 15% in size; further: potency means the concentration at half of the fitted maximal effect;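 on activation: HG2L7.5c1 human HepG2 liver cells with stably integrated DRE-driven firefly reporter; series mostly up to about 70 µM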
Aryl hydrocarbon receptor (Homo sapiens), sequence (P35869 whole entry, looked up): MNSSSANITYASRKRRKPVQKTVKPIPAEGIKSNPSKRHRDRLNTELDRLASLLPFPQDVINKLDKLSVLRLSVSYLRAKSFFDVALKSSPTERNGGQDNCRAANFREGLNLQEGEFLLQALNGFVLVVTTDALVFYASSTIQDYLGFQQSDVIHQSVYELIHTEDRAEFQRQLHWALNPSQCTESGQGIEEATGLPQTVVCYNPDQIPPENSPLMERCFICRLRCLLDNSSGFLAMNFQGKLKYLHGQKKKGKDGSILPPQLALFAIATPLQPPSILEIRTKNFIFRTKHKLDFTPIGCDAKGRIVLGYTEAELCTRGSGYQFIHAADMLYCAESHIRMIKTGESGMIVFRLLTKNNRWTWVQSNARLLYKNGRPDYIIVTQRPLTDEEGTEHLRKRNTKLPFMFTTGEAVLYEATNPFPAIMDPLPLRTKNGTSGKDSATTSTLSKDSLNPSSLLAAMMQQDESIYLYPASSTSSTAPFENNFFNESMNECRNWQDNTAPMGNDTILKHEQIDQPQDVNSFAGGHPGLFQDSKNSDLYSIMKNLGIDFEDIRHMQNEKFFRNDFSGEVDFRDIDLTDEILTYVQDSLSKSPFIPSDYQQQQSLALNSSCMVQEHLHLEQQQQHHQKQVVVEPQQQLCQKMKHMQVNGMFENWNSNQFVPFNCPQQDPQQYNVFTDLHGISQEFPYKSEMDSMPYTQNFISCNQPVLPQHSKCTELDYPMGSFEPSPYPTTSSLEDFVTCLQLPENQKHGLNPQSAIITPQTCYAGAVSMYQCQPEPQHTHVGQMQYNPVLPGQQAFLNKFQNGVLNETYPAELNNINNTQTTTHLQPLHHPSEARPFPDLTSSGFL
Procedure, shortened: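 Luminescence (ONE-Glo) from a dioxin-responsive-element luciferase reporter in HG2L7.5c1 HepG2 cells after 24 hr compound exposure at 37C; viability measured by CellTiter-Fluor fluorescence beforehand.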

[18] = target: Bile acid receptor (Homo sapiens) (UniProt Q96RI1); assay: qHTS assay to identify small molecule agonists of the farnesoid-X-receptor (FXR) signaling pathway (AID 743220; active means well fitted activation curve with a large enough effect in the signal ratio in the repeat runs, not every such curve was filed as active; the % refers to the signal ratio)
Bile acid receptor (Homo sapiens), sequence (Q96RI1 whole entry, looked up): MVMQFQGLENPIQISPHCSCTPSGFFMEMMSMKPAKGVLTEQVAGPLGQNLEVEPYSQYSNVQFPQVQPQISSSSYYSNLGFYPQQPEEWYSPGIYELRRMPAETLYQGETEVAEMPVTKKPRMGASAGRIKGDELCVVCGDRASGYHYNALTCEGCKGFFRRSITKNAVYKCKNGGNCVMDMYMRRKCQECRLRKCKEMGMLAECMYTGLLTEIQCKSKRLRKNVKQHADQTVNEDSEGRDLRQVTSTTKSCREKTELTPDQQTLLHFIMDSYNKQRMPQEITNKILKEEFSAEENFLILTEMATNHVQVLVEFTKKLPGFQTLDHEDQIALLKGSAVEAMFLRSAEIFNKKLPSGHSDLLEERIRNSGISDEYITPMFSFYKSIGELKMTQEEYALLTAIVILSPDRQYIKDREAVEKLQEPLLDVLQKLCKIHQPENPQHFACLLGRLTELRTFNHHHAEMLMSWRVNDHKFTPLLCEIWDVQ
Procedure, shortened: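 FXR-UAS-bla HEK 293T cells carrying a UAS-driven beta-lactamase reporter were plated for 5 h at 37C/5% CO2, then exposed to DMSO-dissolved Tox21 10K compounds for 16 h at 37C. A LiveBLAzer B/G FRET substrate was loaded for 2 h at room temperature before fluorescence reading.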

[19] = target: Bile acid receptor (Homo sapiens) (UniProt Q96RI1); assay: qHTS assay to identify small molecule antagonists of the farnesoid-X-receptor (FXR) signaling pathway (AID 743217; active means well fitted inhibition curve with a large enough effect in the signal ratio in the repeat runs, not every such curve was filed as active; the % refers to the signal ratio)
Procedure, shortened: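 FRET fluorescence after 2 h room-temperature LiveBLAzer loading gives the readout. Prior step: FXR-bla HEK 293T cells, seeded and incubated 5 h, received test compounds plus 50 uM final CDCA for 16 h at 37 °C.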

[20] = target: Vitamin D3 receptor (Homo sapiens) (UniProt P11473); assay: qHTS assay to identify small molecule antagonists of the vitamin D receptor (VDR) signaling pathway (AID 743223; active means well fitted inhibition curve with a large enough effect in the signal ratio in the repeat runs, not every such curve was filed as active; the % refers to the signal ratio)
Procedure, shortened: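 Antagonist mode: compound added to VDR-bla cells alongside agonist 1alpha,25-dihydroxyvitamin D3 (3 nM final), incubation 16 h at 37C. Read-out is LiveBLAzer FRET fluorescence, 2 h at room temperature.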

Structure (SMILES) | Potency [1] | Potency [2] | Potency [3] | Potency [4] | Potency [5] | Potency [6] | Potency [7] | Potency [8] | Potency [9] | Potency [10] | Potency [11] | Potency [12] | Potency [13] | Potency [14] | Potency [15] | Potency [16] | Potency [17] | Potency [18] | Potency [19] | outcome [20]
CCC(=O)O[C@]1(C(=O)CCl)[C@@H](C)C[C@H]2[C@@H]3CCC4=CC(=O)C=C[C@]4(C)[C@@]3(F)[C@@H](O)C[C@@]21C | inactive | inactive | inactive | inactive | inactive | inactive | inactive | inactive | inactive | inactive | inactive | inactive | inactive |  |  |  |  |  |  | 
COc1ccnc(CS(=O)c2nc3ccc(OC(F)F)cc3[nH]2)c1OC (configuration not stated) | inactive | inactive | inactive | inactive | inactive | inactive | inactive | inactive | inactive | inactive | inactive | inactive |  | inactive | inactive |  |  |  |  | 
COc1cc2nc(N(C)CCCNC(=O)C3CCCO3)nc(N)c2cc1OC (configuration not stated) | inactive | inactive | inactive | inactive | inactive | inactive | inactive | inactive | inactive | inactive | inactive | inactive |  | inactive | inactive | 23.7 µM (active) |  |  |  | 
CCCCC/C=C\C/C=C\CCCCCCCC(=O)NC(C)c1ccccc1 (configuration not stated) | inactive | inactive | inactive |  | inactive | inactive | inactive |  |  |  | inactive | inactive |  |  |  | 29.8 µM (active) |  |  |  | 
CCC(CC)Nc1ccc(C)c(C)c1 | inactive | inactive | inactive | inactive | inactive | inactive | inactive |  |  | inactive | inactive | inactive |  |  |  |  |  |  |  | 
CCCCCCCCCc1ccc(OCCOCCO)cc1 | 21.1 µM (active) and 22.8 µM (active) |  | inactive |  |  | inactive | 23 µM (active) |  |  | 20.5 µM (active) |  | inactive | inactive | inactive |  | 1.62 µM (active) | inactive | inactive |  | 
CCOC(=O)COC(=O)c1cc(Oc2ccc(C(F)(F)F)cc2Cl)ccc1[N+](=O)[O-] | inactive |  | inactive |  | inactive | inactive | inactive |  |  | inactive | inactive | inactive | inactive |  |  |  | inactive |  | inactive | inactive
C#Cc1cccc(Nc2ncnc3cc(OCCOC)c(OCCOC)cc23)c1 | inactive |  |  | inactive | inactive | inactive | inactive | inactive | inactive | inactive | inactive | inactive |  | inactive |  |  | 2.66 µM (active) | inactive | inactive | 
CC(=O)OC[C@H]1O[C@@H](n2ncc(=O)[nH]c2=O)[C@H](OC(C)=O)[C@@H]1OC(C)=O | inactive |  |  | 0.841 µM (active) | inactive | inactive | inactive | inactive | inactive | inactive | inactive |  | inactive | inactive |  | inactive | inactive | inactive |  | 
